Assay results from PubChem BioAssay (NCI).
About 79,000 compounds went through this panel and 15% of them were active in at least one assay; those are over-represented in the sample as a whole. Rule as the data show it: active = growth inhibition above about 70%; inactive = the rest.

Legend:
[1] = NCI Yeast Anticancer Drug Screen. Data for the rad50 strain (AID 155);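 also: 0% = growth of vehicle-only cultures of the same strain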; conditions: S. cerevisiae rad50 strain growth inhibition; at 50.0 µM; hits give high values
In short: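 Vehicle-treated cultures provide the reference for the growth inhibition reported for compound-exposed, repair-deficient yeast.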

[2] = NCI Yeast Anticancer Drug Screen. Data for the mec2-1 strain (AID 157); conditions: S. cerevisiae mec2-1 strain, at 50.0 µM, hits give high values
In short: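 Mutant yeast (mec2-1) grown with compound; growth inhibition relative to vehicle control reported.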

[3] = NCI Yeast Anticancer Drug Screen. Data for the sgs1 mgt1 strain (AID 161);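 also: 0% = growth of cultures given vehicle only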; conditions: S. cerevisiae sgs1 mgt1 strain, at 50.0 µM, hits give high values
In short: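 Compounds are added to genetically altered yeast, and growth is compared with cultures given vehicle alone to give percent inhibition.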

[4] = NCI Yeast Anticancer Drug Screen. Data for the cln2 rad14 strain (AID 165);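 also: 0% = growth equal to vehicle treated cultures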; conditions: S. cerevisiae cln2 rad14 strain, at 50.0 µM, hits give high values
In short: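 Readout is yeast growth inhibition versus vehicle-treated controls, using a strain with cln2 and rad14 alterations exposed to compound.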

[5] = NCI Yeast Anticancer Drug Screen. Data for the bub3 strain (AID 167); conditions: S. cerevisiae bub3 mutant strain, at 50.0 µM, hits give high values
In short: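 Mutant yeast screening strain plus compound; vehicle-treated cultures serve as the 0% inhibition reference.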

[6] = NCI Yeast Anticancer Drug Screen. Data for the mlh1 rad18 strain (AID 175); conditions: S. cerevisiae mlh1 rad18 strain growth inhibition; at 50.0 µM; hits give high values
In short: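 Genetically defined yeast (DNA repair-deficient) exposed to compounds; growth inhibition determined relative to vehicle.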

Measured: growth inhibition

CN1C/C(=C/c2ccc(N(C)C)cc2)C(=O)/C(=C/c2ccc(N(C)C)cc2)C1
inactive: [1] -2.45% | [2] -6.9% | [3] -16.9% | [4] -5.3% | [5] -3.7% | [6] -18.9%

N#Cc1nc(NC(=O)c2ccccc2C(=O)O)c(C#N)[nH]1
inactive: [1] 1.5% | [2] 14.1% | [3] -20.8% | [4] 4.95% | [5] -8.85% | [6] -29.3%

CCCCCC(=O)c1ccccc1
inactive: [1] -27.9% | [2] -16.5% | [3] -19.3% | [4] -23.9% | [5] -8.8% | [6] -6.1%

COc1nc2c(c(O)c(C)c(=O)n2OC2OCC(OC(C)=O)C(OC(C)=O)C2OC(C)=O)c(=O)n1C (configuration not stated)
inactive: [1] -0.15% | [2] -19.4% | [3] -30.6% | [4] -1.85% | [5] -10.3% | [6] -20.8%

COC(=O)C(C)(NC(=O)C(CC(=O)OC(C)(C)C)NC(=O)OC(C)(C)C)c1ccccc1 (configuration not stated)
inactive: [1] 41.5% | [2] 16% | [3] 46.5% | [4] 35.8% | [5] 36.7% | [6] 36%

Cn1cc(S(C)=O)c(=O)c2ccccc21 (configuration not stated)
inactive: [1] 2.65% | [2] -1.6% | [3] -5.6% | [4] -13.9% | [5] 8.3% | [6] -2.35%

CCN(CC)CCCNc1ccnc2c(N)cccc12
inactive: [1] 3.1% | [2] 1.4% | [3] 5.65% | [4] 9.75% | [5] 5.45% | [6] 6.75%

COc1ccc(C(=O)CC(C#N)c2ccccc2Cl)cc1 (configuration not stated)
inactive: [1] 19.8% | [2] 39% | [3] 41.2% | [4] 13.1% | [5] 64% | [6] 8.6%

C=CCOC(=O)C(C)OC(=O)/C(Cl)=C/C(=O)O (configuration not stated)
inactive: [1] -2.45% | [2] 7.25% | [3] 16.4% | [4] -29.4% | [5] 10.5% | [6] 6.15%

Cc1ncc2c(=O)c3c(oc2n1)c1ccccc1n3Cc1ccccc1
inactive: [1] 8.75% | [2] 9.15% | [3] 15.2% | [4] 3.1% | [5] 11.7% | [6] -4.1%

Nc1nc(C(=O)O)c([N+](=O)[O-])c(=O)[nH]1
inactive: [1] -31.6% | [2] -13.7% | [3] -14.4% | [4] -20.5% | [5] -6.9% | [6] -11.8%

O=C(O)c1ccccc1P(=O)(O)c1ccccc1
inactive: [1] -13% | [2] -10.3% | [3] -6.7% | [4] 5.35% | [5] -6.85% | [6] -31.2%

O=C1C2CN(Cc3ccccc3)CC2C(=O)N1c1ccccc1 (configuration not stated)
inactive: [1] 1.9% | [2] 13% | [3] 9.25% | [4] -51.8% | [5] -37.7% | [6] 18.2%

COC(=O)C1=C(C(=O)OC)C2CCCOC2=C(C)C1 (configuration not stated)
inactive: [1] -1.35% | [2] 12.1% | [3] -6.15% | [4] 41.2% | [5] 14.3% | [6] 7%

COc1ccc(NC(=O)ON(C)C)cc1
inactive: [1] 4.45% | [2] -26.6% | [3] 5.15% | [4] -63.1% | [5] 3.75% | [6] -5.75%

Cn1c(-c2ccccc2)c/c(=N\NS(C)(=O)=O)c2cc(S(=O)(=O)O)ccc21
inactive: [1] -7.1% | [2] -27.7% | [3] -0.25% | [4] -3% | [5] 11.2% | [6] 10.2%

CCCCCCCCCCCCCCCC(=O)OCC(O)C1OC(=O)C(O)=C1O (configuration not stated)
inactive: [1] 28.1% | [2] -0.75% | [3] 4.6% | [4] 9.15% | [5] 24.2% | [6] 46.7%

c1ccc([P+](CCNCCNCC[P+](c2ccccc2)(c2ccccc2)c2ccccc2)(c2ccccc2)c2ccccc2)cc1
inactive: [1] 6.3% | [2] 9.25% | [3] -13.8% | [4] 5.65% | [5] -5.2% | [6] -0.6%

Cc1cc(Cl)cc(Cl)c1OCC(=O)O
inactive: [1] 6.3% | [2] -1.35% | [3] 4.4% | [4] -24.3% | [5] -1.75% | [6] 0.05%

O=C(O)C(O)(C1CCCCC1)C1CCC2CCC3CCCC1C32 (configuration not stated)
inactive: [1] 5.4% | [2] 9.4% | [3] 20.1% | [4] 12.7% | [5] -11.2% | [6] 14.8%

O=C(CSSCC(=O)Nc1ccc(Br)cc1)Nc1ccc(Br)cc1
inactive: [1] 28.8% | [2] 2.45% | [3] -11.5% | [4] 18.6% | [5] -6.4% | [6] 26.4%

CCOc1c(N=Nc2ccc([N+](=O)[O-])cc2)c(C)nn1C(N)=S
inactive: [1] -8% | [2] 8.05% | [3] 15.3% | [4] -27.4% | [5] 13.1% | [6] 15.9%

NCC(N)=O
inactive: [1] -1.6% | [2] -14.2% | [3] -29% | [4] -35% | [5] -36.2% | [6] 4.1%

O=C(NCCO)c1cc2ccccc2cc1O
inactive: [1] -1.9% | [2] -25.3% | [3] -10.4% | [4] -3.5% | [5] -17.9% | [6] 7.55%

N#CC1CCCC(c2ccccc2)(C2CCCCC2)C1=O (configuration not stated)
inactive: [1] 7.4% | [2] 13.1% | [3] 10.2% | [4] 26.4% | [5] 2.85% | [6] -0.9%

O=C(O)c1cc2cc(O)ccc2[nH]1
inactive: [1] 2.6% | [2] 3.6% | [3] 20.9% | [4] 3% | [5] 10.4% | [6] -5.25%

CCCCOCN1COCN(COCCCC)C1=O
inactive: [1] -2.3% | [2] -17.4% | [3] -0.45% | [4] 6.95% | [5] 18.1% | [6] 6.2%

O=c1[nH]c(=O)n(C2CC(O)C(CO)O2)cc1OCC1CCCCC1 (configuration not stated)
inactive: [1] -33.9% | [2] -4.8% | [3] -13.3% | [4] 1.85% | [5] -14.4% | [6] -19.9%

CC1C(O)CCC2C1(C)CCC1C2(C)CCC2(C)C3CC(C)(C)CCC3(C)CCC12C (configuration not stated)
inactive: [1] -4.9% | [2] -3.3% | [3] 12.4% | [4] -10.1% | [5] 5.75% | [6] -6.75%

O=C1CC2COc3ccc(OCCN4CCCC4)cc3C2=NN1c1ccccc1 (configuration not stated)
inactive: [1] -4.75% | [2] 16.9% | [3] -22.7% | [4] -18.9% | [5] 2.15% | [6] 1.1%

CC1=C(c2ccccc2)OS(=O)(=O)CC1N(C)C (configuration not stated)
inactive: [1] -2.6% | [2] -16.4% | [3] -1.65% | [4] -6.95% | [5] -7.4% | [6] -2.35%

CCOC(=O)/C(C#N)=C/c1ccccc1OC
inactive: [1] 35.6% | [2] 38.9% | [3] 31.9% | [4] 10.5% | [5] 47.5% | [6] 47.5%

CC1(c2ccccc2)CCCCC1OC(N)=O (configuration not stated)
inactive: [1] 4.3% | [2] -21.9% | [3] -13.9% | [4] 27.5% | [5] 7.2% | [6] -5.15%

Cn1ncc2c(=O)[nH]c(NN)nc21
inactive: [1] -8.35% | [2] -4.45% | [3] -4.8% | [4] -17.8% | [5] -0.95% | [6] -1.95%

CC(C)(C#N)OC(=O)c1cc([N+](=O)[O-])cc([N+](=O)[O-])c1
inactive: [1] 8.55% | [2] 4.45% | [3] 13.1% | [4] -14.9% | [5] -9.55% | [6] -2.1%

CCOC(=O)c1c(C)[nH]c(=S)c(C#N)c1-c1cccc2ccccc12
inactive: [1] -10% | [2] 9.45% | [3] 38% | [4] -12.6% | [5] 17.8% | [6] -31.3%

O=C(NCc1ccco1)Nc1ccc(Cl)cc1
inactive: [1] -29.5% | [2] -0.8% | [3] 0.6% | [4] -51.4% | [5] 14.5% | [6] -2.7%

Cc1c[n+]([O-])cc(C)c1N=Nc1ccc(N(C)C)cc1
inactive: [1] 2.55% | [2] -7.7% | [3] -7.95% | [4] 11.1% | [5] 11.9% | [6] 18.2%

CCCCCCCCC(=O)Nc1nc2nc[nH]c2c(=O)[nH]1
inactive: [1] -9.65% | [2] -33.2% | [3] -15.3% | [4] -30.1% | [5] -14.3% | [6] -5.45%

Clc1cccc(Cl)c1/C=N/Nc1nnc(N/N=C/c2c(Cl)cccc2Cl)c2ccccc12
inactive: [1] 18.8% | [2] 23.4% | [3] 56.3% | [4] 31.5% | [5] -1.4% | [6] 34.4%

O=C(O)C(Cc1ccsc1)C(=O)O
inactive: [1] -10.1% | [2] 1.1% | [3] -6.6% | [4] -17% | [5] -6.45% | [6] 12.4%

Nc1nc(O)cc(=O)[nH]1
inactive: [1] 3.35% | [2] -1.95% | [3] -0.65% | [4] -8.5% | [5] 2.35% | [6] -3.25%
